Assay outcomes as filed in PubChem.
TWEAK Fn14 block – blocks TWEAK-Fn14 interaction in a reporter cell assay | inhibition, % at 10 µM | AID 1159606 | 360,000 compounds, 2% hits | TWEAK-stimulated Fn14 reporter cells, luciferase luminescence, 8 h; in the data active = inhibition above about 50%
LGR2 inh – Drosophila LGR2 receptor signaling inhibition. HEK293 LGR2, CRE-luciferase, bursicon-stimulated, 4 h. inhibition, % at 9.99 µM. 380,000 compounds, 0.35% hits;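 active = drop in luminescence signal, shown as inhibition above about 50% in the replicate tests, limit read from the data, passing the limit was not always enough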;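 also: agonist challenge used bursicon conditioned medium at about half maximal strength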
LMP1 NFkB inh – inhibitors of Epstein-Barr LMP1-induced NF-kappaB reporter; LMP1-induced NF-kappaB luciferase reporter cells, luminescence; inhibition, % at 12.5 µM; 350,000 compounds, 0.69% hits; in the data active = inhibition above about 41%
TROY signal inh – TROY signaling inhibition. 360,000 compounds, 0.98% hits. Q293 LMP1-TROYcd NF-kB luciferase reporter, 4 h. AID 1347056. inhibition, % at 10 µM;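 active = compounds whose plate-normalised and pattern-corrected inhibition of the luciferase reporter signal at the single screening dose is 50% or more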
EWS-Fli inh – EWS/Fli transcriptional activity inhibition | A673 NR0B1-luciferase reporter, viability-normalised | inhibition, % at 12.6 µM | 350,000 compounds, 0.67% hits | AID 651661;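 active = mean inhibition of at least 50% after viability correction, with every replicate also passing that limit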;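 also: firefly luciferase signal divided by Alamar Blue viability fluorescence both relative to DMSO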
Of the large screens only hits and unclear results are named; the others gave an inactive call. Shown are actives, neighbours in structure and some others; about 2.5% of the full set was active somewhere.

COc1ccc(C(C)(O)c2nc(-c3ccc(F)cc3OC)cs2)cc1 (configuration not stated)	EWS-Fli inh 58 (no result: LMP1 NFkB inh)
CCOc1ccc(NC(=O)NNC(=O)c2cc3ccccc3cc2O)cc1	TWEAK Fn14 block 55, TROY signal inh 52
CCC(=O)NC(c1cccs1)c1cc(Cl)c2cccnc2c1O (configuration not stated)	none
COc1ccc(N(CC(=O)NC2CC3CCC2C3)S(=O)(=O)c2ccccc2)cc1Cl (configuration not stated)	TWEAK Fn14 block 91
Cc1cc(C)c2c(N)c(C(=O)NN3CC(=O)N(c4ccccc4F)CC3=O)sc2n1	TWEAK Fn14 block 103 (no result: EWS-Fli inh)
Cc1cnc(NC(=O)COc2ccccc2Cl)s1	TWEAK Fn14 block 96, LGR2 inh 91, LMP1 NFkB inh 66, TROY signal inh 59 (no result: EWS-Fli inh)
Cc1cc(C)c2oc(-c3cccc(N)c3)nc2c1	none (no result: LGR2 inh)
Cc1nc2c(-c3ccc(F)cc3)cnn2c(N)c1-c1ccc(F)cc1	TWEAK Fn14 block 78, TROY signal inh 74
COc1ccccc1N1CCN(c2nnc(-c3ccc(F)cc3)c3ccccc23)CC1	none (no result: EWS-Fli inh)
O=C(/C=C\Nc1ccc2c(c1)OCO2)c1ccc(Cl)s1	TWEAK Fn14 block 53
c1ccc(N2CCN(c3ncnc4sc5c(c34)CCC5)CC2)cc1	TWEAK Fn14 block 59 (no result: LGR2 inh, EWS-Fli inh)
Cc1noc(C)c1NC(=O)N(C)C[C@H]1Oc2ccc(NS(=O)(=O)c3c(C)noc3C)cc2CC(=O)N([C@@H](C)CO)C[C@@H]1C	none (no result: TWEAK Fn14 block, LMP1 NFkB inh, TROY signal inh)
CNC[C@H]1Oc2cc(C#CC3(O)CCCC3)ccc2S(=O)(=O)N([C@H](C)CO)C[C@@H]1C	none (no result: TWEAK Fn14 block, LMP1 NFkB inh, TROY signal inh)
Cc1cc2c(=O)oc(-c3ccc(F)cc3)nc2s1	TWEAK Fn14 block 52.7
COc1cccc(C=Nc2ccc3c(c2)OCCO3)c1O	TWEAK Fn14 block 80, TROY signal inh 68 (no result: LGR2 inh, EWS-Fli inh)
N=c1c(C(=O)NCc2ccccc2)cc2c(=O)n3ccccc3nc2n1Cc1ccco1	LGR2 inh inconclusive (no result: EWS-Fli inh)
Cc1noc(C)c1NC(=O)Nc1ccc2c(c1)C(=O)N([C@H](C)CO)C[C@H](C)[C@@H](CN(C)S(=O)(=O)c1ccc(F)cc1)OCCCC[C@@H](C)O2	none (no result: TWEAK Fn14 block, LMP1 NFkB inh, TROY signal inh)
CCOc1ccccc1CNC(=O)C1CCN(C(=O)c2sccc2-n2cccc2)CC1	TWEAK Fn14 block 64 (no result: EWS-Fli inh)
O=C(Oc1c(-c2ccccc2Cl)oc2ccccc2c1=O)c1ccc(Cl)cc1	TWEAK Fn14 block 50
Cc1ccc(-n2c(C)cc(C(=O)COc3cccnc3[N+](=O)[O-])c2C)cc1	TWEAK Fn14 block 63 (no result: EWS-Fli inh)
C[C@H]1CCCCO[C@H](CN(C)CC2CC2)[C@@H](C)CN([C@@H](C)CO)C(=O)c2cc(NC(=O)c3ccncc3)ccc2O1	none (no result: TWEAK Fn14 block, LMP1 NFkB inh, TROY signal inh)
CC(C)Cc1nc(N2CCN(C(=O)c3ccco3)CC2)c(C#N)c2c1CCCC2	TROY signal inh 53.0 (no result: EWS-Fli inh)
CC1=C(C(=O)OCc2ccc3c(c2)OCO3)C(c2ccc(O)c([N+](=O)[O-])c2)NC(=O)N1 (configuration not stated)	TWEAK Fn14 block 71
O=C(Nc1ccc2ccccc2c1)c1onc2c1CCCC2	TWEAK Fn14 block 57 (no result: EWS-Fli inh)
N#CCSc1nc2ccccc2c2nc3ccccc3n12	TWEAK Fn14 block 56.6 (no result: EWS-Fli inh)
CC(C)c1ccc(C2NC(=O)NC3=C2CCc2ccccc23)cc1 (configuration not stated)	TWEAK Fn14 block 76, TROY signal inh 55 (no result: LGR2 inh, EWS-Fli inh)
CCc1ccc(S(=O)(=O)/N=C2\C=C(Nc3ccc(O)cc3)C(=O)c3ccccc32)cc1	TWEAK Fn14 block 94, LMP1 NFkB inh 90, TROY signal inh 74 (no result: LGR2 inh, EWS-Fli inh)
Cc1noc(C)c1NC(=O)N(C)C[C@@H]1Oc2c(NC(=O)Nc3cccc4ccccc34)cccc2C(=O)N([C@@H](C)CO)C[C@@H]1C	none (no result: TWEAK Fn14 block, LMP1 NFkB inh, TROY signal inh)
O=C1C=C(Nc2ccc(O)cc2)C(=O)c2ccccc21	none
CC(C)OC(=O)n1c(=S)oc2ccccc21	none (no result: EWS-Fli inh)
CC(=O)Oc1cc2cccc(OC(C)=O)c(=O)c2c(OC(C)=O)c1OC(C)=O	TWEAK Fn14 block 84 (no result: LGR2 inh, EWS-Fli inh)
Cc1ccc(-c2nnc(SCC(=O)Nc3ccccc3N3CCOCC3)o2)cc1	none (no result: LGR2 inh, EWS-Fli inh)
C=CCSc1nccc(-c2cc(Cl)sc2Cl)n1	LMP1 NFkB inh 84 (no result: LGR2 inh, EWS-Fli inh)
